Assay results from publication PMC4336329 (PLoS ONE, 2015).
About 14,000 (4.5%) of roughly 310,000 compounds showed an effect of 50% or more. Effects have a minus sign here. What follows is part of a selection rich in strong results, with near analogues and random picks from the rest.

What follows are compounds tested against human ether-à-go-go-related gene (hERG) potassium channel (human, UniProt Q12809) (assay: primary screen, population patch clamp on CHO cells stably expressing hERG; higher = less effect of the substance).
human ether-à-go-go-related gene (hERG) potassium channel, sequence (Q12809 whole entry, looked up): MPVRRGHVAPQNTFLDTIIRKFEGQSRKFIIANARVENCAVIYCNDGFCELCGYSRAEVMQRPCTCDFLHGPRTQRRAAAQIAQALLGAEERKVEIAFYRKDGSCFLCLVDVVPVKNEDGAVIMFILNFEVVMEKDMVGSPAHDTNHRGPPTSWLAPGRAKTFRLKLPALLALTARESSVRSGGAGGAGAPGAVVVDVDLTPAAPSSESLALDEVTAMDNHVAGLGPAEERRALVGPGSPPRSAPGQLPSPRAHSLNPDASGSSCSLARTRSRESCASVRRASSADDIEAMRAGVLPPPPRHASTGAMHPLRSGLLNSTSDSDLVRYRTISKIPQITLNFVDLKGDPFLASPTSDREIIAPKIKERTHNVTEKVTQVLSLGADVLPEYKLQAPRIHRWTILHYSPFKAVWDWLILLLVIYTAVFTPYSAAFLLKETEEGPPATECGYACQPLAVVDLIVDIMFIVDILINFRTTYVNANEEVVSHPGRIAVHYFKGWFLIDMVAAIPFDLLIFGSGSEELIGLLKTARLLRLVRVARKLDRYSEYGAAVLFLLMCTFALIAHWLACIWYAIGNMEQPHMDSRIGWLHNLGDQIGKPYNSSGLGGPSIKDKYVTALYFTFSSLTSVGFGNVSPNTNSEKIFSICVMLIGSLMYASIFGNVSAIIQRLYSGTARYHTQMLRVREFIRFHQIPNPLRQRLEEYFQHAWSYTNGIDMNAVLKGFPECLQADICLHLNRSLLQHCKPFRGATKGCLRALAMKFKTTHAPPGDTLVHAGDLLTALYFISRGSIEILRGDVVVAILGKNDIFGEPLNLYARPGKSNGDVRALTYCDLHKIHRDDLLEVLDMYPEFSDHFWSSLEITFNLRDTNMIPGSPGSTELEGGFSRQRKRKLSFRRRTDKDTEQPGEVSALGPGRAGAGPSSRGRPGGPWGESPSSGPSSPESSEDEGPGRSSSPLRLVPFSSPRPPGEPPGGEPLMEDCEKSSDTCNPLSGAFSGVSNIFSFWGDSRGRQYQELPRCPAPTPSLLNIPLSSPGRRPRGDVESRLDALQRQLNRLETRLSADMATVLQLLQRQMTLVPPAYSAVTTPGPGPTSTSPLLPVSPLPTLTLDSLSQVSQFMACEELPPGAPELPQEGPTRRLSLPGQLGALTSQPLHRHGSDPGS
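Also: peak tail current of the secondary pulse compared with the same well before compound.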

SMILES	hERG current change (%, negative = inhibition) at 10uM [%]
Cc1cccc(N2CCN(S(=O)(=O)c3cccs3)CC2)c1C	-15.8
Fc1ccccc1-c1[nH]ncc1-c1nnnn1-c1ccccc1	5.39
CCOc1ccc(-c2nnc(SCC(=O)N3CCOCC3)o2)cc1	2.8
CN(CCC#N)C(=O)COC(=O)c1ccc(Cl)c(S(N)(=O)=O)c1	21.8
O=C(NC(=S)NCc1ccccc1)c1ccc2c(c1)OCO2	-8.81
O=[N+]([O-])c1ccc(C(O)CSC(=S)N2CCCCC2)cc1 (stereo not drawn)	-3.13
COCCn1c(=N)c(S(=O)(=O)c2ccc(Br)cc2)cc2c(=O)n3ccccc3nc21	-44.3
O=C(Nc1cccc(-n2cccn2)c1)C1CCCN(Cc2cccc(F)c2F)C1 (stereo not drawn)	-17.8
CCCC(=O)N(CCN(Cc1ccccc1)C(=O)CCC)Cc1ccccc1	-42.5
Cc1ccc2sc(N(CCN(C)C)C(=O)c3ccc4ccccc4c3)nc2c1C.Cl	18.7
Cc1ccc(-c2nnc(NCc3nc4ccccc4[nH]3)c3ccccc23)cc1S(=O)(=O)N1CCCCC1.Cl	-7.08
O=C(NCCC1=CCCCC1)C1CCC(=O)N(Cc2ccc(Cl)cc2)C1 (stereo not drawn)	-2.34
CCCS(=O)(=O)N1CCCC(C(=O)NCCc2ccccc2)C1 (stereo not drawn)	-1.02
Cc1c(CN2CCCC(C(=O)c3cccc(OC(C)C)c3)C2)c(=O)n(-c2ccccc2)n1C (stereo not drawn)	-57.2
CCOC(=O)C1=C(C)N(CCCC(=O)O)C(=O)NC1c1ccccc1OS(=O)(=O)c1ccc(C)cc1 (stereo not drawn)	-15.2
COc1ccccc1N1CCN(CCN2C(=O)C3CCCCN3C2=O)CC1 (stereo not drawn)	4.39
Cc1cc2oc(=O)cc(CN3CCN(C/C=C/c4ccccc4)CC3)c2cc1O	-80.9
Cc1ccccc1NC(=O)/C(C#N)=C\c1cccnc1	-16.3
CN(c1ccccc1)c1nc2ccsc2c(=O)s1	4.47
O=C(CS(=O)(=O)c1ccc(F)cc1)N1CCN(c2ccccc2)CC1	-42.4
O=C(CCc1ccc(S(=O)(=O)N2CCOCC2)cc1)N/N=C/c1ccc(O)c(O)c1O	18.9

SMILES	hERG current change (%, negative = inhibition) at 10uM [%]
COc1cc2c(cc1NC(=O)CN1CCN(S(=O)(=O)c3ccccc3F)CC1)oc1ccccc12	10.1
CCn1cc(C(=O)NCCC(C)C)c(=O)c2cc(S(=O)(=O)N3CCCCC3)ccc21	-7.53
O=C(O/N=C\c1ccc(N2CCOCC2)c([N+](=O)[O-])c1)c1ccc(F)cc1	-6.14
Cc1c(Cl)c(C(=O)Nc2nc3ccccc3n2CCN2CCCCC2)nn1C	-68.1
O=C(OCC1OC(n2cc(Br)c(=O)[nH]c2=O)C(Br)C1O)c1ccccc1 (stereo not drawn)	8.3
COc1ccc(-c2nc3ccccc3c(=O)n2N)cc1	-13.7
COC(=O)c1ccccc1NC(=O)CN1CCN(C(=O)c2ccco2)CC1	-51.6
OC(COc1cccc2ccccc12)CN1CCN(c2cccc(Cl)c2)CC1 (stereo not drawn)	1.82
Cc1cc(O)c2c(CN3CCN(Cc4ccccc4)CC3)cc(=O)oc2c1	-13.1
O=C(Nc1ccc(N2CCOCC2)c(Cl)c1)c1ccc(Br)o1	-31.9
CCOC(=O)[C@@H]1[C@H]2COc3ccc(Br)cc3[C@H]2N2C(=O)N(c3ccc(Br)cc3)C(=O)[C@]12C	7.88
Cn1c(N)c(C(=O)CCl)c(=O)n(Cc2ccccc2)c1=O	2.2
Cc1ccc2oc(=O)c3cnn(CC(=O)NCCc4ccsc4)c3c2c1	-12.2
COc1cccc(NC(=O)Cn2c(-c3cncs3)nc3ccccc32)c1	-23.9
O=C(c1cc(COc2ccc(F)cc2Cl)on1)N1CCSCC1	-4.58
O=C(Nc1cccc(S(=O)(=O)N2CCCCC2)c1)Nc1ccc(Cl)cc1Cl	7.77
CC1(C)CC(CC(=O)Nc2ccccc2[N+](=O)[O-])C(=O)O1 (stereo not drawn)	-1.77
O=C(Nc1ccccc1)N1C2CCC1CC(O)(c1cccnc1)C2 (stereo not drawn)	8.01
Cl.O=S(=O)(c1ccccc1)N(CC(O)CN1CCCCC1)c1ccccc1 (stereo not drawn)	-53.2
O=C(c1cccs1)N(CC1CCCO1)c1nc(-c2ccccc2)cs1 (stereo not drawn)	2.57
C=CCn1c(Cc2ccccc2)nc2c(cnn2-c2ccccc2)c1=O	-34.8

SMILES	hERG current change (%, negative = inhibition) at 10uM [%]
COc1cccc(/C=C2/C(=O)NN(c3ccc(C)c(C)c3)C2=O)c1	-3.01
CCn1cc(Cl)c(C(=O)Nc2nc3ccccc3n2CCN2CCCCC2)n1	-65.5
Cc1ccccc1NC(=O)Cn1nnc2sc3c(c2c1=O)CC(C)(C)OC3	-35.2
CS(=O)(=O)N(Cc1ccccc1)c1ccc(C(=O)Nc2cccnc2)cc1	-5.96
COC(=O)c1ccc(C(=O)NC2CCCc3c2cnn3-c2ccc(C)c(C)c2)cc1 (stereo not drawn)	6.54
CCCCn1c(C)cc2cc(O)ccc21	-16.8
CCc1cccc(NC(=O)CCS(=O)(=O)c2cc3c(cc2C)NC(=O)CO3)c1	-14.1
Cc1cccc(N2CCN(C(=O)c3cc4c(=O)[nH]c5ccccc5c4n3C)CC2)c1C	14.6
Cn1c(=O)n(C)c2cc([N+](=O)[O-])c(N3CCN(S(=O)(=O)c4ccccc4)CC3)cc21	-8.67
CC1(NC(=O)Nc2ccccc2)CCS(=O)(=O)C1 (stereo not drawn)	-53
CC(C(=O)Nc1cccnc1)n1cc([N+](=O)[O-])cn1 (stereo not drawn)	17.7
CCN(CC(=O)NCc1ccc(Cl)cc1)C(=O)/C=C/c1ccc(C#N)cc1	-62
Cc1oc(-c2ccc(Cl)cc2)nc1CN1CCCC(C(=O)NCc2ccco2)C1 (stereo not drawn)	-71.9
Cc1ccc(OCC(=O)N2CCN(C(=O)c3cccs3)CC2)cc1	-34.8
COc1ccc(-c2nc(CN3CCN(c4ncccn4)CC3)c(C)o2)cc1C	-21.1
O=C(NCc1ccc(Cl)cc1)c1ccc2c(=O)n(CC3CCCO3)c(=S)[nH]c2c1 (stereo not drawn)	7.01
O=C(CN1CCCC1)N1CCCc2ccccc21.O=C(O)C(=O)O	13.8
O=C(Cc1ccc(F)cc1)N1CCC(N2CCC(C(=O)N3CCOCC3)CC2)CC1	9.76
OCCC1CN(Cc2cccn2-c2nccs2)CCN1Cc1ccc(F)c(F)c1 (stereo not drawn)	-80.7
CCCNS(=O)(=O)c1ccc(CCC(=O)N2CCN(CC)CC2)cc1	-1.72
Cc1ccc(-c2noc(CCC(=O)NCCCN3CCN(c4ccc(F)cc4)CC3)n2)cc1	-66.8

SMILES	hERG current change (%, negative = inhibition) at 10uM [%]
CCN(CC)CCOC(=O)C(O)(c1ccccc1)c1ccccc1.Cl	-42.1
NC(=O)c1cccnc1Nc1ccccc1F	0.0995
CCOc1cccc2cc(-c3csc(NC(=O)CCC(=O)NCCN4CCCCC4C)n3)c(=O)oc12 (stereo not drawn)	-34.9
Cc1ccc(C)c(S(=O)(=O)N2CCCCC2CCNC(=O)C(=O)NCc2ccccn2)c1 (stereo not drawn)	-19.8
O=C(Nc1cc(C(F)(F)F)ccc1N1CCOCC1)c1ccccc1	12.6
NC(=S)N/N=C1\CCOc2ccc(F)cc21	-76.9
CC(C)N1CCC(N2CCN(Cc3cnc(-c4ccccc4)s3)CC2CCO)CC1 (stereo not drawn)	-15.6
CC[n+]1c(C)n(-c2ccccc2)c2ccc(NC(C)=O)cc21.[I-]	11
Clc1ccc(COc2ccccn2)cc1Cl	-6.01
COc1cccc(OC)c1OCCCCCCN1CCN(C)CC1.Cl	8.54
COc1cc(OC)c(OC)cc1CCC(C)NCCC(c1ccccc1)c1ccccc1.Cl (stereo not drawn)	-71.1
O=S(=O)(c1ccc2c(c1)CCN2)N1CCCC1	-1.58
Cc1ccc(C)c(N2CC(C(=O)O)CC2=O)c1 (stereo not drawn)	-2.08
O=C(c1ccc2nc[nH]c2c1)N1CCN(S(=O)(=O)c2cccc(F)c2)CC1	12
O=C(Nc1cccc(S(=O)(=O)N2CCCCCC2)c1)C1CCN(C(=O)c2ccc(F)cc2)CC1	-88
CC(=O)NCCNc1nc2c(-c3cccc(C)c3)nnn2c2ccccc12	12.8
Cc1nnc(SCC(=O)Nc2ccc(-c3nc4ccccc4s3)cc2)s1	23.4
c1c(C2CCCCC2)n[nH]c1CN1CCCCC1	-53.9
CC1Cc2ccccc2N1C(=O)Cn1cnc2ccccc2c1=O (stereo not drawn)	21.8
Cc1ccc(-n2c(=O)c(C#N)cc3c(=O)n4cccc(C)c4nc32)cc1	1.03
CS(=O)(=O)N1Cc2ccccc2CC1C(=O)OCC(=O)Nc1ccc2ccccc2c1 (stereo not drawn)	7.36
